According to PubChem BioAssay (NCI):
This is part of a sample that, as a whole, favours compounds with a hit. Of some 83,000 tested, about 20% had one in any assay.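 Values shown are percent growth following 48 h exposure of cells in 96-well plates to a single concentration of compound; below 10 was considered active.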 The source made the active and inactive calls.

Test system: A549/ATCC NSCLC
Test: NCI-60 one-dose screen, 48 h (100 = growth as untreated, 0 = no growth, -100 = all killed)
Conditions: 10 µM

| Compound | growth |
| --- | --- |
| S=C(NCc1ccccc1)NCc1ccccc1 | 86.1% (inactive) |
| CC(C)c1ccc(C(C)C(=O)N(CC2=C(C(C)c3ccccn3)c3ccccc3C2)C(C)C)cc1 (configuration not stated) | 36% (inactive) |
| COc1cc(/C=C2\CCCC3=C2NC(N)=NC3c2cc(OC)c(OC)c(OC)c2)cc(OC)c1OC (configuration not stated) | -28.4% (active) |
| COc1ccc(-c2cc(-c3ccc(Cl)cc3)nc(SCCCC(=O)NO)n2)cc1 | 5.47% (active) |
| CC(C)CCN(CCC(C)C)CC(=O)Nc1ccc(S(=O)(=O)c2ccc(NC(=O)CN(CCC(C)C)CCC(C)C)cc2)cc1 | 53.7% (inactive) |
| CN(C)CCCOc1ccccc1NC1=C(Cl)C(=O)C(Nc2ccccc2OCCCN(C)C)=C(Cl)C1=O | -55.6% (active) |
| CC(C)(C)c1nn(-c2ccccc2)c2c1CC1(CN2Cc2ccc(Cl)cc2)C(=O)c2ccccc2C1=O | 70.7% (inactive) |
| N#CCc1csc(Cc2ccccc2)n1 | 95.1% (inactive) |
| COc1ccc(/C=C/c2nnc(/C=C/c3ccc(OC)c(OC)c3)o2)cc1OC | 32% (inactive) |
| NS(=O)(=O)c1ccc(Br)cc1 | 81.8% (inactive) |
| CCOC(=O)CC(S(=O)(=O)c1ccccc1)S(=O)(=O)c1ccccc1 | 95.3% (inactive) |
| Nc1nc(N)c(N)c(Nc2ccc(CCO)cc2)n1 | 102% (inactive) |
| CCN(CC)CCOc1ccc2c(c1O)C(=O)c1ccccc1C2=O | 78.6% (inactive) |

Test system: 786-0 renal
Test: as above
Conditions: 10 µM

| Compound | growth |
| --- | --- |
| Cc1ccc(C)c(COc2cc(NC(=O)c3ccc4c(c3)OCO4)ccc2N(C)S(C)(=O)=O)c1 | 6.5% (active) |
| CCOC(=O)c1cc(C(=O)c2ccc(Cl)cc2)n2ccc(-c3cc[n+](CC(=O)c4ccc(OC)cc4)cc3)cc12 | 9.1% (active) |
| Clc1ccc(C2=NN=C3C(Cc4ccccc4)=Nc4ccccc4N3C2)cc1 | 64.1% (inactive) |
| O=C1c2ccccc2C(=O)c2c1ccc(C(Br)Br)c2[N+](=O)[O-] | 21.1% (inactive) |
| COc1ccc(-c2nc(-c3nc4ccc(C)cc4[nH]3)cc3c2[nH]c2ccccc23)cc1 | 69.9% (inactive) |
| C(=N\Nc1ncnc2sc3c(c12)CCNC3)/c1cccc2ccccc12 | 59.5% (inactive) |
| CC(=O)N[C@H](C(=O)N[C@@H](CCCNC(=N)N)C(=O)N[C@@H](CCCCN)C(=O)N[C@@H](CCCNC(=N)N)C(=O)NC(C(=O)N[C@@H](CC(C)C)C(=O)N[C@@H](CCCNC(=N)N)C(=O)N[C@@]1(C)CCC/C=C\CCC[C@@](C)(C(=O)N[C@@H](CCCNC(=N)N)C(=O)N[C@@H](CCC(=O)O)C(=O)N[C@@H](CC(C)C)C(=O)N[C@H](C(=O)N[C@@H](CCC(=O)O)C(N)=O)C(C)C)NC(=O)[C@H](CCC(N)=O)NC(=O)[C@H](CC(C)C)NC(=O)[C@H](CC(C)C)NC1=O)[C@@H](C)O)C(C)C (some centres not stated) | -85.6% (active) |
| Cc1noc(C)c1CSc1ccccc1C(=O)N1CCN(c2cccc(C(F)(F)F)c2)CC1 | 87.5% (inactive) |
| C=CCn1c(SCC(=O)Nc2ccc(C(=O)/C=C/c3ccc(OC)cc3)cc2)nnc1-c1ccc(OC)c(OC)c1 | 79.9% (inactive) |
| CNC(=O)c1cc(Oc2ccc3c(c2)sc2nc(-c4ccc(N)cc4)cn23)ccn1 | 19.4% (inactive) |
| C/C(=N\O)c1ccc(NC(=O)CSc2nnc(-c3ccccc3)n2-c2ccccc2)cc1 | 80.5% (inactive) |
| CCN(CC)CCCC(C)Nc1c2ccc(Cl)cc2nc2ccc(OC)cc12 (configuration not stated) | 25.6% (inactive) |
| CC[C@@H](C(=O)[C@@H](C)[C@@H](O)[C@H](C)[C@@H]1O[C@@H]([C@@H](CC)C(=O)N(CC)CC)CC[C@@H]1C)C1O[C@]2(C=CC(=O)[C@]3(CC[C@@](C)([C@H]4CC[C@](O)(CC)[C@H](C)O4)O3)O2)[C@H](C)C[C@@H]1C (some centres not stated) | 34.6% (inactive) |
| O=S(=O)(Oc1ccc(-c2ccc3sccc3c2)cc1)c1ccccc1 | 100% (inactive) |
| COc1ccc(-c2cc(-c3ccc(Cl)cc3)nc(SCCCCCCC(=O)NO)n2)cc1OC | 51.3% (inactive) |
| CN1C(=O)C2(Nc3cc(Cl)ccc3S2)c2cc(Cl)ccc21 (configuration not stated) | 102% (inactive) |
| Nc1ccc(/C=N/Nc2ccnc3c(O)cccc23)c2cccnc12 | 50.7% (inactive) |
| CN(C)CCOc1ccccc1NC1=C(Cl)C(=O)C(Nc2ccccc2OCCN(C)C)=C(Cl)C1=O | 74.8% (inactive) |
| CCn1c(SCCc2ccccc2)nnc1-c1nn(-c2ccc(Cl)cc2Cl)c(-c2ccc(Cl)cc2)c1C | 72.9% (inactive) |
